Measured values taken from PubChem BioAssay (NCATS).
Inconclusive results are not listed. Entries that show only a call come without a potency. Unmarked numbers belong to inactive results. Activity calls are given as the source filed them. The call rests on the fitted dose curve; in most records, active means well fitted inhibition curve with a large enough effect; inconclusive means small, poorly fitted or top-dose-only effect; inactive means flat fitted curve, though single readings scatter.

Assays:
[1] = target: Calcium and integrin-binding protein 1 (Homo sapiens) (UniProt Q99828); assay: Primary qHTS for Identification of Calcium Integrin Binding Protein 1 (CIB1) Competitor (AID 1508620);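 further: GST tagged CIB1 binding a fluorescein labelled alphaIIb integrin peptide tracer; top concentration of the series differs between compounds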
Sequence of Calcium and integrin-binding protein 1 (Homo sapiens) (Q99828 whole entry, looked up): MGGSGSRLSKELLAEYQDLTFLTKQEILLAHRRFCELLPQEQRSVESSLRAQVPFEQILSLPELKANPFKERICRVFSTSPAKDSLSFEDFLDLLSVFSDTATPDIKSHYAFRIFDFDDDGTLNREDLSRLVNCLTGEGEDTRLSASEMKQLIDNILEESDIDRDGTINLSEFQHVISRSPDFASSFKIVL
In short: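 Fluorescence polarization competition: CIB1-GST (1 uM final) preincubated with compound 15 min at room temperature, then FITC-labeled alphaIIb peptide (100 nM final) added for another 15 min. Polarization read at Ex 480/Em 540.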

[2] = Primary qHTS for inhibitors of nuclear receptor binding SET domain protein 2 (NSD2) in an isogenic RCH-ACV NSD2 p.E1099K mutant (9B) (AID 1645876); further: nearly all actives have a fitted effect of over 70% in size; further: potency means the concentration at half of the fitted maximal effect

Row | SMILES | Potency [1] | Potency [2] | activity change, negative = inhibition [1] | activity change, negative = viability loss [2]
1 | COc1cc(C)c(C(=O)O[C@H]2[C@@H](OC(C)=O)[C@H](n3ccc(=O)[nH]c3=O)O[C@@H]2CO)c(OC)c1 | inactive | inactive |  | 
2 | COc1cc(/C=C/CO)cc(OC)c1O[C@@H]1O[C@H](CO[C@@H]2O[C@H](CO)[C@@H](O)[C@H](O)[C@H]2O)[C@@H](O)[C@H](O)[C@H]1O | inactive | inactive |  | 
3 | O=C(O)[C@H](Cc1ccc(Nc2nccc3ccncc23)cc1)NC1=C(Br)C(=O)C12CCCCC2 | inactive | inactive |  | 
4 | O=C(OCC1=CC(O)C2C=CO[C@@H](O[C@@H]3O[C@H](CO)[C@@H](O)[C@H](O)[C@H]3O)C12)c1ccccc1 (some centres undefined) | inactive | inactive |  | 
5 | OC[C@H]1O[C@@H](OCCc2ccc(O)cc2)[C@H](O[C@@H]2OC[C@](O)(CO)[C@H]2O)[C@@H](O)[C@@H]1O | inactive | inactive |  | 
6 | CC(=O)c1ccc(O[C@@H]2O[C@H](CO)[C@@H](O)[C@H](O)[C@H]2O)cc1 | inactive | inactive |  | 
7 | O=C(CC1C(=O)Nc2ccccc21)OC[C@H]1O[C@@H](OCCc2ccc(O)cc2)[C@H](O)[C@@H](O)[C@@H]1O (some centres undefined) | inactive | inactive |  | 
8 | CCNC(=O)C1OC(n2cnc3c(N)nc(NCCc4ccc(CCC(=O)O)cc4)nc32)C(O)C1O (centres undefined) | inactive | inactive |  | 
9 | CC(C)C(NC(=O)c1ccc2ccccc2n1)C(=O)NC(CC(=O)O)C(=O)COc1c(F)cccc1F (centres undefined) | inactive | inactive |  | 
10 | COc1ccc([C@@H]2OC[C@H]3[C@@H]2CO[C@@H]3c2ccc(OC3OC(CO)C(O)C(O)C3O)c(OC)c2)cc1OC (some centres undefined) | inactive | inactive |  | 
11 | COC(=O)c1c(C)cc(OC(=O)c2c(C)cc(OC)cc2OC)cc1O[C@@H]1O[C@H](CO)[C@@H](O)[C@H](O)[C@H]1O | inactive | inactive |  | 
12 | CC1CC(=O)C2=C(CCC3(O)C(O)c4c(O)cccc4C(=O)C23O)C1 (centres undefined) | inactive | inactive |  | 
13 | O=C(OC[C@@]1(O)CO[C@@H](O[C@H]2[C@H](Oc3ccc(O)cc3)O[C@H](CO)[C@@H](O)[C@@H]2O)[C@@H]1O)c1ccc(O)cc1 | inactive | inactive |  | 
14 | CC1=CC(=O)CC(C)(C)[C@H]1/C=C/C(CO)O[C@@H]1O[C@H](CO)[C@@H](O)[C@H](O)[C@H]1O (some centres undefined) | inactive | inactive |  | 
15 | COc1cc(O)cc(C)c1C(=O)OC1C(CO)OC(OC2C(O)C(O)C(O)C(O)C2O)C(O)C1O (centres undefined) | inactive | inactive |  | 
16 | COC1CC(O[C@H]2CC[C@@]3(C)C(CCC4C3[C@H](OC(C)=O)[C@@H](OC(=O)/C=C/c3ccccc3)[C@]3(C)C(C(C)=O)CC[C@]43O)C2)OC(C)C1OC1CC(OC)C(OC2CC(OC)C(OC3OC(C)C(OC4OC(CO)C(O)C(O)C4O)C(OC)C3O)C(C)O2)C(C)O1 (some centres undefined) |  |  | 3.75% [at 12.4 µM] | -23.3% [at 9.23 µM]
17 | CC1(C)CC[C@]2(C(=O)OC3OC(CO)C(O)C(O)C3O)CC[C@]3(C)C(=CCC4[C@@]5(C)CC[C@H](OC6OC(C(=O)O)C(O)C(OC7OC(CO)C(O)C(O)C7O)C6O)C(C)(C)C5CC[C@]43C)C2C1 (some centres undefined) | inactive |  |  | -3.97% [at 9.23 µM]
18 | C/C1=C\CC[C@]2(C)O[C@@H]2[C@H](O)[C@H](C(C)C)[C@H](OC(=O)/C=C/c2ccccc2)C1 | inactive | inactive |  | 
19 | CC(O)/C=C/C1(O)C(C)C(O[C@@H]2O[C@H](CO)[C@@H](O)[C@H](O)[C@H]2O)C(O)CC1(C)C (some centres undefined) | inactive | inactive |  | 
20 | C[C@H](O)[C@H](O)/C=C/c1cccc(O)c1CO | inactive | inactive |  | 
21 | C[C@H](Nc1ncnc2nc[nH]c12)c1cc2ccc(F)cc2nc1-c1ccccn1 | inactive | 833 nM (active) |  | 
22 | O=C(O)c1cc(I)ccc1NC(=O)[C@H](Cc1ccccc1)NCc1ccccc1 | inactive | inactive |  | 
23 | CC(C)CCC[C@@H](C)[C@H]1CC[C@H]2[C@@H]3CC(=O)[C@H]4C[C@@H](O)CC[C@]4(C)[C@H]3CC[C@]12C | inactive | inactive |  | 
24 | CCC1C(=O)N(C)c2cnc(Nc3ccc(C(=O)NC4CCC(N5CCN(CC6CC6)CC5)CC4)cc3OC)nc2N1C(C)C (centres undefined) | inactive | 18.3 nM (active) |  | 
25 | Cc1cc(O)cc(O[C@@H]2O[C@H](CO)[C@@H](O)[C@H](O)[C@H]2O)c1 | inactive | inactive |  | 
26 | CC(=O)OC[C@H]1O[C@H](O[C@]2(CO)O[C@H](CO)[C@@H](OC(=O)/C=C/c3ccccc3)[C@@H]2O)[C@H](O)[C@@H](O)[C@@H]1O | inactive | inactive |  | 
27 | C/C(=C\C=C\C(C)C1CCC2(C)C3CCC4C(C)(C)C(=O)CCC45CC35CCC12C)C(=O)O (centres undefined) | inactive | inactive |  | 
